For seven compounds, outcome and AC50 results are on record in PubChem BioAssay (EPA / NIEHS).

What is called AC50 is the concentration at which the activity in the assay is half-maximal.

Where “and” joins values, the source holds several entries; their conditions need not be identical. Identical values can stand only once. Results filed as inconclusive are left out. Calls of active or inactive are those of the source. The calls were made as follows, unless noted: active = hit-call score of the fitted dose curve at least 0.9, where 1 is the maximum; inconclusive = response in the unintended direction; inactive = score below 0.9.

Read-out in test [1]: KRT18 (gene 3875)
As to the kind of experiment: BSK_BE3C_Keratin818: BioMAP Diversity Plus: BE3C Assay for Keratin 818 Biomarker Activity (AID 2284282; active = hit-call score of the fitted dose curve at least 0.9, where 1 is the maximum; inactive = score below 0.9). Particulars: primary human bronchial epithelial cells. An outline of the steps: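 In this multiplexed primary-cell system, bronchial epithelial cells were dosed and harvested at 24 h. Keratin 8/18 was determined by ELISA and analysed for increases over DMSO controls.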

Read-out in test [2]: Plasminogen activator inhibitor-1 (PAI1), SERPINE1 (gene 5054)
The test can be described thus: BSK_CASM3C_PAI1: BioMAP Diversity Plus: CASM3C Assay for Plasminogen activator inhibitor-1 (PAI1) Biomarker Activity (AID 2284284; active = hit-call score of the fitted dose curve at least 0.9, where 1 is the maximum; inactive = score below 0.9;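 also: PAI-1 protein level measured by ELISA 24 h after dosing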). Particulars: primary human coronary artery smooth muscle cells.

Read-out in test [3]: Monocyte Chemoattractant Protein-1 (MCP1), CCL2 (gene 6347)
The test can be described thus: BSK_hDFCGF_MCP1: BioMAP Diversity Plus: hDFCGF Assay for Monocyte Chemoattractant Protein-1 (MCP1) Biomarker Activity (AID 2284285; active = hit-call score of the fitted dose curve at least 0.9, where 1 is the maximum; inactive = score below 0.9). Particulars: primary human foreskin fibroblasts. A digest of the protocol:
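MCP-1 ELISA readout was taken 24 hours after dosing primary human dermal fibroblasts in the hDFCGF system, with DMSO as baseline. Parallel sulforhodamine B staining of total protein tracked overt cytotoxicity.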

Read-out in test [4]: Intercellular Adhesion Molecule 1 (ICAM1), ICAM1 (gene 3383)
The test can be described thus: BSK_hDFCGF_ICAM1: BioMAP Diversity Plus: hDFCGF Assay for Intercellular Adhesion Molecule 1 (ICAM1) Biomarker Activity (AID 2284287; active = hit-call score of the fitted dose curve at least 0.9, where 1 is the maximum; inactive = score below 0.9). Particulars: primary human foreskin fibroblasts. An outline of the steps:
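ICAM-1 ELISA readout 24 h after dosing, DMSO as baseline, in human dermal foreskin fibroblast cultures. Cytotoxicity checked in parallel wells by SRB staining (0.1% SRB, 10% TCA fixation, 560 nm).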

Read-out in test [5]: TIMP metallopeptidase inhibitor 2 (TIMP2), TIMP2 (gene 7077)
As to the kind of experiment: BSK_hDFCGF_TIMP2: BioMAP Diversity Plus: hDFCGF Assay for TIMP metallopeptidase inhibitor 2 (TIMP2) Biomarker Activity (AID 2284289; active = hit-call score of the fitted dose curve at least 0.9, where 1 is the maximum; inactive = score below 0.9). Particulars: primary human foreskin fibroblasts. A digest of the protocol:
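Primary human foreskin fibroblasts in the hDFCGF system, dosed for 24 h; TIMP-2 level measured by ELISA, fitted in the positive direction against DMSO; cytotoxicity checked in parallel by sulforhodamine B total protein staining.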

Read-out in test [6]: Thrombomodulin, THBD (gene 7056)
As to the kind of experiment: BSK_LPS_Thrombomodulin: BioMAP Diversity Plus: LPS Assay for Thrombomodulin Biomarker Activity (AID 2284296; active = hit-call score of the fitted dose curve at least 0.9, where 1 is the maximum; inactive = score below 0.9). Particulars: primary human HUVEC with PBMC. An outline of the steps:
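Thrombomodulin on the surface of LPS-activated endothelial/PBMC co-cultures was quantified by ELISA at 24 hours post-dosing, with DMSO as baseline. Parallel SRB total-protein staining flagged overt cytotoxicity.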

Test [7] is described as follows: CCTE_Mundy_HCI_hNP1_Pro_ResponderAvgInten: CCTE's Proliferation Assay in human neuroprogenitor cells, Mundy Lab (AID 2284224).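 Also: human neural progenitor cells hNP1 derived from WA09 embryonic stem cells.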 A digest of the protocol:
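Proliferation read as average intensity of BrdU-positive cells, imaged at 26.25 h post-dosing: chemical exposure started after 40–44 h culture, BrdU during final 4 h, paraformaldehyde fixation. Positive-direction fit relative to DMSO.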

The target in test [8] is Estrogen receptor (Homo sapiens) (UniProt P03372). The test can be described thus: CCTE_Deisenroth_AIME_384WELL_LUC_Active: CCTE's 384-well Estrogen Receptor Transactivation Assay with AIME metabolic competence (ERTA luciferase; metabolism positive), Deisenroth Lab (AID 2284030). A digest of the protocol: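 VM7Luc4E2 breast cells were given, for 24 hours, medium pre-incubated for 2 hours with parent chemical (0.002-200 uM, 10 concentrations) and alginate-encapsulated phenobarbital/beta-naphthoflavone-induced rat hepatic S9. Luciferase gain of signal was fitted against 17beta-estradiol; n=4 or more.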
Chain of Estrogen receptor (Homo sapiens) (P03372 whole entry, looked up): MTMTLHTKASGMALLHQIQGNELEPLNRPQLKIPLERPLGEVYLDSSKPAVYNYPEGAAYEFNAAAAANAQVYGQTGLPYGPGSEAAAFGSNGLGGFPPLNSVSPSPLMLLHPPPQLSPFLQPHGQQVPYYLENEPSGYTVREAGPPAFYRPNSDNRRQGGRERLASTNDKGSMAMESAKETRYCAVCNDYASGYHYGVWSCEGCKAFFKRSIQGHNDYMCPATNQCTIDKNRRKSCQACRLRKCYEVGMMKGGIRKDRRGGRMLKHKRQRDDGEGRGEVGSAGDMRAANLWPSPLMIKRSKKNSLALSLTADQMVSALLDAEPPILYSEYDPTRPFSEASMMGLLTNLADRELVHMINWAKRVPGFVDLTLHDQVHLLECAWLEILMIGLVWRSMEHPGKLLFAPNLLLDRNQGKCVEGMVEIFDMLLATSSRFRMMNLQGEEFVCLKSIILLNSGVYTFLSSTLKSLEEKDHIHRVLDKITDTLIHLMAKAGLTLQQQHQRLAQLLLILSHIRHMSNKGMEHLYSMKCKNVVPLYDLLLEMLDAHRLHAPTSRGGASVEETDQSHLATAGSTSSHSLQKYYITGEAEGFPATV

Test [9] has the same target. As to the kind of experiment: CCTE_Deisenroth_AIME_384WELL_LUC_Inactive: CCTE's 384-well Estrogen Receptor Transactivation Assay without AIME metabolic competence (ERTA luciferase; metabolism negative), Deisenroth Lab (AID 2284038).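 Also: hits raise estrogen receptor luciferase signal so potencies reflect agonists.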 A digest of the protocol:
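Metabolism-negative mode: AIME lids stamped in alginate-water, no hepatic S9. 2 h chemical incubation → medium onto VM7Luc4E2 ERTA, 24 h. Readout luciferase luminescence; gain-of-signal fit vs 17beta-estradiol. Conc. 0.002 - 200 uM.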

For test [10] the target is unchanged. As to the kind of experiment: CCTE_Deisenroth_AIME_384WELL_LUC_Shift: CCTE's 384-well Estrogen Receptor Transactivation Assay with AIME metabolic competence data shift (ERTA luciferase; difference in metabolism positive and negative), Deisenroth Lab (AID 2284041; active = hit-call score of the fitted dose curve at least 0.9, where 1 is the maximum; inactive = score below 0.9;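 also: shift is response with S9 minus without S9 so positive means metabolism raised ER signal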). A digest of the protocol: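 Chemicals (0.002–200 uM, 10 points) pre-incubated 2 h with alginate-encapsulated induced male Sprague Dawley rat liver S9 or S9-free, then medium applied 24 h to VM7Luc4E2 cells; luciferase. Endpoint is per-concentration difference, S9-positive minus negative.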

Test [11] deals with Glucocorticoid receptor (Homo sapiens) (UniProt P04150). As to the kind of experiment: NVS_NR_hGR: NovaScreen (NVS) Nuclear Receptor Binding Assay for human Glucocorticoid Receptor (GR) (AID 2283363).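 Also: activity is loss of specific radioligand binding signal relative to DMSO.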 A digest of the protocol: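 Filter scintillation readout of tritiated/iodinated radioligand displaced by test chemical; cell-free extracted protein; 16 h. DMSO = negative control/baseline. Duplicate single-point 25 uM screen, then concentration-response on actives.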
Chain of Glucocorticoid receptor (Homo sapiens) (P04150 whole entry, looked up): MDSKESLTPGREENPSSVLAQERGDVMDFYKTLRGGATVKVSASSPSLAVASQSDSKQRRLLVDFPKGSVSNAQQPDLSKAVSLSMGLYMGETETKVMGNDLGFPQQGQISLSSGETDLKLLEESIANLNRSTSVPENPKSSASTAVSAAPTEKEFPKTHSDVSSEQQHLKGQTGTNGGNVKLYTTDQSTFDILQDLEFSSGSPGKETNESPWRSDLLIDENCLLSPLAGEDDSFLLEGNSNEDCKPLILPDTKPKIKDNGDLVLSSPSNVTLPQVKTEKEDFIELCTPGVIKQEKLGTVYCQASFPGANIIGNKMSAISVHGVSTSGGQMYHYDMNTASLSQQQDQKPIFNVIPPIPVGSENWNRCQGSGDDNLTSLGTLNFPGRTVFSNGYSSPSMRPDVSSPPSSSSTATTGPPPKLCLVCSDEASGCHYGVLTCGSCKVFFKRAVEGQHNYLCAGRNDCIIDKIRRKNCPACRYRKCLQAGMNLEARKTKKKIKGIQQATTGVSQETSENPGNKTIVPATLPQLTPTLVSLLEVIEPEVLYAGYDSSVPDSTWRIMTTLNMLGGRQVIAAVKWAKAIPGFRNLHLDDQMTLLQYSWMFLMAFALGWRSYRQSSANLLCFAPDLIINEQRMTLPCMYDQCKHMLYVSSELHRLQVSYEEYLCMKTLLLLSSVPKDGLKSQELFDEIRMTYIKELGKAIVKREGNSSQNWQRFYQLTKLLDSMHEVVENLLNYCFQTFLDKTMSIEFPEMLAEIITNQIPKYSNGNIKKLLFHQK

For test [12], the target named is Estrogen receptor (Homo sapiens) + Estrogen receptor beta (Homo sapiens) (UniProt P03372+Q92731). As to the kind of experiment: OT_ER_ERaERb_0480: Odyssey Thera (OT) 8-hour HEK293T Protein-Complementation Assay for Estrogen Receptor-alpha/-beta Heterodimer (AID 2283352). An outline of the steps: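 Fluorescence increase from reconstituted reporter fragments, quantified by laser scanning cytometer, reflects ER-alpha/ER-beta heterodimer formation in human HEK293T cells. Exposure 8 h; positive-direction fitting against DMSO vehicle.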
Chain of Estrogen receptor (Homo sapiens) + Estrogen receptor beta (Homo sapiens) (P03372 whole entry, looked up, the tested form may be a part): as the sequence (P03372 whole entry, looked up) above
Chain of Estrogen receptor (Homo sapiens) + Estrogen receptor beta (Homo sapiens) (Q92731 whole entry, looked up, the tested form may be a part): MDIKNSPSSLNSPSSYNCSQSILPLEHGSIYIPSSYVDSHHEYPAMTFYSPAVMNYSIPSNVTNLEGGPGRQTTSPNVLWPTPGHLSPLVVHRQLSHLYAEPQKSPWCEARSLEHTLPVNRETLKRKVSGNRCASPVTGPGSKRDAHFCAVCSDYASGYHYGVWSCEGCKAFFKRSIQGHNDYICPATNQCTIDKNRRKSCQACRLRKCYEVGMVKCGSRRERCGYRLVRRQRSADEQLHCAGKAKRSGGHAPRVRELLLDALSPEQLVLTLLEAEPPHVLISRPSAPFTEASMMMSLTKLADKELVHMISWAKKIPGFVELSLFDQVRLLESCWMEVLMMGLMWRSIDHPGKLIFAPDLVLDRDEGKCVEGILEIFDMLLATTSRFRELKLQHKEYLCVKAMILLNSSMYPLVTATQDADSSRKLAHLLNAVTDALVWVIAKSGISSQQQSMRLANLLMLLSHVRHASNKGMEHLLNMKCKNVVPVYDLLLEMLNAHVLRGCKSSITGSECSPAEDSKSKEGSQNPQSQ

The target of test [13] is rat Androgen Receptor (AR), Ar (gene 24208) (UniProt P15207). As to the kind of experiment: NVS_NR_rAR: NovaScreen (NVS) Nuclear Receptor Binding Assay for rat Androgen Receptor (AR) (AID 2283366). An outline of the steps:
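Actives from a duplicate single-concentration (25 uM) primary run went on to concentration series. Displacement of radioligand was counted by filtration and scintillation, 18 h post-dose, using prostate extracts from testosterone-pretreated rats, with DMSO as baseline.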

The nature of test [14]: CCTE_Deisenroth_AIME_96WELL_CTox_Active: Cytotoxicity Assessment (CTOX) in CCTE's 96-well Estrogen Receptor Transactivation Assay with AIME metabolic competence (metabolism positive), Deisenroth Lab (AID 2284028). A digest of the protocol: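 Cytotoxicity in VM7Luc4E2 breast cells after 24 h exposure to medium from a 2 h metabolic pre-incubation with induced rat hepatic S9 in alginate microspheres; fluorescent live-cell protease readout, 10-point series 0.002–200 uM, n=4.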

Test [15] is described as follows: CCTE_Deisenroth_AIME_96WELL_CTox_Inactive: Cytotoxicity Assessment (CTOX) in CCTE's 96-well Estrogen Receptor Transactivation Assay without AIME metabolic competence (metabolism negative), Deisenroth Lab (AID 2284029). An outline of the steps:
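Cytotoxicity in VM7Luc4E2 breast cells was scored as loss of fluorescent signal from a live-cell protease substrate 24 h after exposure, using bidirectional curve fitting. Test media came from a 2 h metabolism-negative pre-incubation (alginate-water, no hepatic S9) of compounds at 0.002-200 uM, with at least four replicates.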

Test [16] has as its target Tyrosine-protein phosphatase non-receptor type 11 (Homo sapiens) (UniProt Q06124). The test can be described thus: NVS_ENZ_hPTPN11: NovaScreen (NVS) Enzymatic Assay for human Protein Tyrosine Phosphatase Non-receptor Type 11 (PTPN11) (AID 2283202). An outline of the steps: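 Compounds first tested in duplicate at 25 uM; those reaching ~30% inhibition rerun in singleton concentration-response, top 50 uM. Phosphatase activity measured after 0.5 h by fluorescence with mobility-shift separation, relative to DMSO.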

Test [17] in a line: ATG_M_06_XSP2: Attagene TRANS-FACTORIAL Multi-Species (XSP2) HepG2 Assay for M06 Transcription Factor (Internal Marker) (AID 2283811).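 Also: hits are increases in signal above the DMSO baseline.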 A digest of the protocol:
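Readout: fluorescent reporter-mRNA peaks by capillary electrophoresis after RT-PCR and HpaI digest, scored upward relative to DMSO. Transfected HepG2, 24 h chemical exposure, with 3 nM 6-alpha-fluorotestosterone and 1.5 nM norgestrel added.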

The subject of test [18] is turtle Estrogen Receptor (ERa), gene 101933533. The test can be described thus: ATG_trERa_XSP2: Attagene TRANS-FACTORIAL Multi-Species (XSP2) HepG2 Assay for turtle Estrogen Receptor (ERa) (AID 2283812).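 Also: actives raise reporter signal above DMSO so AC50 reflects agonist activity.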 A digest of the protocol: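 Readout is reporter mRNA quantified by RT-PCR with capillary electrophoresis after 24 h compound exposure, increase relative to DMSO. Uses transiently transfected human HepG2 liver cells carrying a chimeric turtle ERa-Gal4 receptor driving GAL4-UAS reporters.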

In test [19] the target is Estrogen receptor beta (Homo sapiens) (UniProt Q92731). The test can be described thus: ATG_hERb_XSP2: Attagene TRANS-FACTORIAL Multi-Species (XSP2) HepG2 Assay for human Estrogen Receptor (ERb) (AID 2283813).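 Also: actives raise reporter mRNA above DMSO so AC50 reflects agonist induction.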 A digest of the protocol: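 Transient TRANS reporter system in HepG2: after 24 h of chemical, RNA is reverse-transcribed, reporter cDNA amplified, FAM-labelled and sized by capillary electrophoresis. Induction of the human ERb-Gal4 reporter is measured relative to DMSO.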
Chain of Estrogen receptor beta (Homo sapiens) (Q92731 whole entry, looked up, the tested form may be a part): as above

In test [20] the target is GAL4 Transcription Factor (Internal Marker), GAL4 (gene 855828) (UniProt P04386). As to the kind of experiment: ATG_GAL4_XSP2: Attagene TRANS-FACTORIAL Multi-Species (XSP2) HepG2 Assay for GAL4 Transcription Factor (Internal Marker) (AID 2283814).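 Also: GAL4 reporter mRNA background control in MRTU transfected cells not a receptor target.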 A digest of the protocol: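 Background-control readout: gain-of-signal fitted against DMSO. After 24 h exposure of transfected HepG2 (MRTU, GAL4-UAS reporters; 3 nM 6-alpha-fluorotestosterone, 1.5 nM norgestrel present), transcripts quantified by RT-PCR and capillary electrophoresis fluorescence.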
Chain of GAL4 Transcription Factor (Internal Marker), GAL4 (gene 855828) (P04386 whole entry, looked up, the tested form may be a part): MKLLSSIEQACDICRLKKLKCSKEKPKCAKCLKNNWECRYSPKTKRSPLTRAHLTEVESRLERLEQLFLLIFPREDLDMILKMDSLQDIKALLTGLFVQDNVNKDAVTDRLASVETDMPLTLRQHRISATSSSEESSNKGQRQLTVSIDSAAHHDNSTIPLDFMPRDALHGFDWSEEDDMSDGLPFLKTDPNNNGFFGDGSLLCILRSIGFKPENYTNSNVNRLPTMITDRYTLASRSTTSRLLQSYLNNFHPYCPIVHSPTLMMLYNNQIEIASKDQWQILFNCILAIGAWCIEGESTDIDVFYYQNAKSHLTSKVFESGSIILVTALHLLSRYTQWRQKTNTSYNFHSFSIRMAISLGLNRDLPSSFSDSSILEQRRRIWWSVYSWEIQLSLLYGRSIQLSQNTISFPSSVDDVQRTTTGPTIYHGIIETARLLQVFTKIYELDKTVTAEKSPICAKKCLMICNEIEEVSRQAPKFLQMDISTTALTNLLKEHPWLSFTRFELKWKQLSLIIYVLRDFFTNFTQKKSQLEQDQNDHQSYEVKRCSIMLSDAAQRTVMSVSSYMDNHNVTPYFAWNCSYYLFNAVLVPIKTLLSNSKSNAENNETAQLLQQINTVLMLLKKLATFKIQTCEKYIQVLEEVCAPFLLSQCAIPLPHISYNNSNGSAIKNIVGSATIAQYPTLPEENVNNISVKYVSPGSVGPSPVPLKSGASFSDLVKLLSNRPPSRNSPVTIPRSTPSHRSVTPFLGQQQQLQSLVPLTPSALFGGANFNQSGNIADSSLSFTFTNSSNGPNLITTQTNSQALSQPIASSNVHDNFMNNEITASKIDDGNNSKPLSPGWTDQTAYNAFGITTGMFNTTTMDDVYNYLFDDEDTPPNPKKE

Chain of rat Androgen Receptor (AR), Ar (gene 24208) (P15207 whole entry, looked up): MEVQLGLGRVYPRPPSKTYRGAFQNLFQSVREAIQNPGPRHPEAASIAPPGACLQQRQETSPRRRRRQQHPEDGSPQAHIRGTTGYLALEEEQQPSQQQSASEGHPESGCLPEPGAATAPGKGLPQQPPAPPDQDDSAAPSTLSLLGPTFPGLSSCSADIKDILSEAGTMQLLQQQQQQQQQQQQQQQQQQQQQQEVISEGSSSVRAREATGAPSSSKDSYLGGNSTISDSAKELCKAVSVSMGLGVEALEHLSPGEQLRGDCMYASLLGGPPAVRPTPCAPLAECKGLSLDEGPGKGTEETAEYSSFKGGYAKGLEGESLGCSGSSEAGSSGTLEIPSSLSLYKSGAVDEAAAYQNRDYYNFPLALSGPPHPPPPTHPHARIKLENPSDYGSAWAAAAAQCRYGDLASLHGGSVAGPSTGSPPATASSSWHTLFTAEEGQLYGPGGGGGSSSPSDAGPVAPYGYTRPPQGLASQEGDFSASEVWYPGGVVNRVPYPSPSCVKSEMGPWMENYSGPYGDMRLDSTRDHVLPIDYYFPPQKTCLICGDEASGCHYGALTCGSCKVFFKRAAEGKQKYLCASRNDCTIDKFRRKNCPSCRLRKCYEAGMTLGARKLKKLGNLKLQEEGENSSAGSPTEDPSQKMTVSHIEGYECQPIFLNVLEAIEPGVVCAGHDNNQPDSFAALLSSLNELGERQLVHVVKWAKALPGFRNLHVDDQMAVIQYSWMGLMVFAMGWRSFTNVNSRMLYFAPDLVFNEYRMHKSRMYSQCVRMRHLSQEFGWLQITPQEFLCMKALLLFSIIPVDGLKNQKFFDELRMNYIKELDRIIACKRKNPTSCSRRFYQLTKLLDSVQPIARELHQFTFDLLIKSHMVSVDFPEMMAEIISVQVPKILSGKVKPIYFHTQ
Chain of Tyrosine-protein phosphatase non-receptor type 11 (Homo sapiens) (Q06124 whole entry, looked up): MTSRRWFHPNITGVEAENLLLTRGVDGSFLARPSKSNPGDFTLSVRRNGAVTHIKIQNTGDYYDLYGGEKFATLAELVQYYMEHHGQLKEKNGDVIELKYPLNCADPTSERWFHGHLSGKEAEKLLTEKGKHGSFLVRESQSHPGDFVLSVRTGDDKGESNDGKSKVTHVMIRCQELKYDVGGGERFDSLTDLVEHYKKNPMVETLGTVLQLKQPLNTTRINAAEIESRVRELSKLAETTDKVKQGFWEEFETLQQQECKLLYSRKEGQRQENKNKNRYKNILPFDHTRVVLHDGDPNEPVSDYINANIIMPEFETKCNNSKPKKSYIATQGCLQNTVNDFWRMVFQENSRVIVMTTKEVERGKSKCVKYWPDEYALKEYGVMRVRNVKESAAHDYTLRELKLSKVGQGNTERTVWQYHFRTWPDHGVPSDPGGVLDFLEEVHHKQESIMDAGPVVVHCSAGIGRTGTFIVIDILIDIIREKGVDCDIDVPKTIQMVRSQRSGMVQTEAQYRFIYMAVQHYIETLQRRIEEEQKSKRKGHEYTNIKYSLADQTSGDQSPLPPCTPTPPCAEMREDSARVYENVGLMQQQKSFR

In the case of `CN(C)Cc1cc(C(C)(C)C)c(O)c(C(C)(C)C)c1`, the result in [1], in [2], in [3], in test [4], in test [5] and in test [6] was inactive.
As to `NC(N)=Nc1nc(CSCCC(N)=NS(N)(=O)=O)cs1`, in test [7], the call was inactive.
With `CCCCCCC1CCC(=O)O1` (stereo not given), the AC50 in [8] was 0.244 nM (active); in [9], 1.29 nM (active); in test [10] it was 0.196 nM (active).
Take `CCCCC(CC)COC(=O)CS` (stereo not given): the concentration at half-maximal activity (AC50) in test [11] is 25000 nM (active).
Take `C=C1CC[C@H]2C[C@@H]1C2(C)C`: in test [12], the outcome was inactive.
On to `Cc1cc(-n2nc3ccc(Cl)cc3n2)c(O)c(C(C)(C)C)c1`, for which the compound was called inactive in [13], in [14] and in [15].
In the case of `Cc1cc(O)cc(C)c1Cl`, the compound was classed as inactive in [16], in test [17] and in [20]. In addition, the AC50 in test [18] is 45.8 µM (active) and 16.2 µM (active); in test [19], 7.77 µM (active) and 7.9 µM (active).
